# Bioassay records deposited in PubChem by several laboratories.
# Autofluor counter: compound fluorescence in toxin protease inhibitor counterscreen | 360,000 compounds, 3.1% hits | compound autofluorescence counterscreen, microsphere flow cytometry; hits give high values | fluorescence intensity (test concentration not listed) | AID 624483; in the data active means fluorescence intensity above about 16000; inconclusive means no clear call, values can overlap the other calls
# BoNT F protease: BoNT/F light chain protease inhibitors, primary screen, biochemical, flow cytometry, MLPCN library | Botulinum neurotoxin type F light chain protease (Clostridium botulinum) | Multiplex microsphere protease cleavage assay | inhibition, % at 10 µM | 360,000 compounds, 0.22% hits; in the data active means inhibition above about 35%, passing the limit was not always enough; inconclusive means no clear call, values can overlap the other calls; further: plate controls were buffer without enzyme for full effect and enzyme alone for no effect
# BoNT A protease: BoNT/A light chain protease inhibitors, primary screen, biochemical, flow cytometry, MLPCN library; Botulinum neurotoxin type A light chain protease (Clostridium botulinum A str. ATCC 3502); multiplex microsphere protease substrate cleavage; inhibition, % at 10 µM; 360,000 compounds, 0.17% hits; AID 588499, 2011; further: plate controls were buffer without enzyme for full effect and enzyme alone for no effect
# MazF activator: activators of E. coli MazEF toxin-antitoxin RNase, primary screen, biochemical, fluorescence, uHTS; Endoribonuclease toxin MazF (Escherichia coli (strain K12)), P0AE70; 350,000 compounds, 0.32% hits; FAM/BHQ RNA-DNA oligo cleavage fluorescence, 5 h; activation, % at 20 µM; AID 504720, 2011; in the data active means activation above about 50%
# Target sequence (P0AE70 whole entry, looked up): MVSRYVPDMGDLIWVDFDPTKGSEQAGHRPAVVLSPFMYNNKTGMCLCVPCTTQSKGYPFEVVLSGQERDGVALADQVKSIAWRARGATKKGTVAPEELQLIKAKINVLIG
# Anthrax LF inh2: Bacillus anthracis LF protease inhibitors, primary screen, biochemical, multiplex microsphere, MLPCN library; 360,000 compounds, 0.12% hits; inhibition, % at 10 µM; multiplex microsphere protease cleavage assay; AID 588501, 2011; further: plate controls were buffer without enzyme for full effect and enzyme alone for no effect
# Vc quorum ag: inducers of Vibrio cholerae quorum light production without autoinducers, primary screen, BH1578 luxS cqsA deficient, single point; 350,000 compounds, 0.16% hits; activation, % at 18.7 µM; V. cholerae BH1578 lux reporter, luminescence, 6 h; in the data active means activation mostly above about 9.7%, no sharp cut-off; inconclusive means no clear call, values can overlap the other calls; inactive means mostly below about 3.7%
# * marks the source's active call; other numbers are inactive results; i = inactive; ? = inconclusive; · = no result shown. Hits are enriched below; roughly 3.9% of the tested compounds scored in any of these assays. Unless noted, no stated cut-off is given here; in the data, active means inhibition above about 30%; inconclusive means no clear call, values can overlap the other calls; inactive means below that.
SMILES,Autofluor counter,BoNT F protease,BoNT A protease,MazF activator,Anthrax LF inh2,Vc quorum ag
O=C(COc1ccccc1)NC1CCN(Cc2ccccc2)CC1,17241*,-1.3,?,3.1,-1.4,i
c1ccc(CSc2ncnc3c2cnn3-c2ccccc2)cc1,2505,0.7,-0.8,2.6,-2.5,i
CN(/N=C/c1ccncc1)c1cnn(-c2ccc(F)c(Cl)c2)c(=O)c1Cl,20433*,-3.4,-2.6,5.6,-1.7,i
Cc1cc(=O)oc2cc(OC(=O)CCN3C(=O)c4ccccc4C3=O)ccc12,22230*,1.5,2.0,4.2,-4.4,-0.2
CNC(=O)C[C@H]1C(=O)N(C2CCCCC2)C[C@@H]1c1ccc(Br)cc1,2797,-3.4,0.0,3.9,-3.6,-0.3
COc1cccc(OC)c1C(=O)Nc1nc(N)n(-c2ccccc2)n1,17413*,-5.8,-3.5,9.9,-3.5,i
CC(=O)c1ncnn1CC(=O)c1ccc(Cl)cc1Cl,22669*,-1.1,-1.8,-6.0,1.8,-0.2
Cc1ccc(-c2c[n+](CC(=O)Nc3cc(=O)n(C)c(=O)n3C)c3n2CCC3)cc1,2246,-3.8,0.0,6.6,-1.1,-0.2
Clc1ccc(OCc2nc(-c3ccccn3)n[nH]2)cc1,19968*,-1.2,0.4,-20.2,-2.2,i
CCOC1=C2[C@H](c3ccccc3)N(S(=O)(=O)c3ccc(C)cc3)C(C(C)(C)C)[C@H]2C(C#N)(C#N)C(C#N)(C#N)C1 (some centres undefined),5536,-2.5,0.2,·,-2.6,·
CCOc1ccc(Nc2oc(-c3cccc(Cl)c3)nc2C#N)cc1,23170*,1.8,?,1.0,-3.8,-0.9
CC(CC(=O)O)CC(=O)Nc1ccccc1C(=O)O (centres undefined),22711*,-4.6,-0.4,-2.1,3.3,i
Nn1c(SCC(=O)Nc2ccc3c(c2)OCO3)nnc1-c1cccc(Cl)c1,9039,4.2,0.1,-7.7,-2.8,-0.2
Cc1ccc(NC(=O)c2ccc(OCc3c(C)noc3C)cc2)nc1,16600*,-67.6,-40.1,7.2,-10.7,1.2
CC(C)(C)C1(c2ccccc2)NC(=O)N(CC(=O)N2CCOCC2)C1=O (centres undefined),19617*,2.3,?,0.5,-2.9,1.7
CCS(=O)(=O)NCc1ccc2c(c1)cc(C)n2C,4442,-115.9,10.4,19.1,-72.5,-0.2
CCc1ccccc1OCC(=O)N1CCN(c2ncccn2)CC1,·,·,·,0.2,·,-6.2
O=C(COC(=O)CCC(=O)c1cccs1)NC1CC1,4067,-0.2,-0.7,0.3,-0.5,i
COc1ccc(C(=O)NC(=S)NCc2ccccc2)cc1,10259,-1.8,-1.6,2.8,6.2,-0.4
COc1ccc(C(=O)Oc2coc(CSc3nnc(NC(=O)c4cccs4)s3)cc2=O)cc1,2075,2.9,-0.1,-6.5,-0.1,-0.2
O=C(c1ccc(Br)o1)N(Cc1ccccc1)c1ccccn1,19550*,5.8,?,6.1,-0.8,i
CC(=O)Nc1ccc(/C=N/Nc2nncc3ccccc23)cc1,3024,47.5*,5.0,2.8,0.3,i
CN(C)C(=O)N1CCN(C(=O)c2ccco2)CC1,5997,5.1,-0.3,1.3,-2.1,-0.4
Cc1ccc(NC(=O)CN(C)C(=O)COc2ccc(Br)cc2)cc1,3914,-2.5,-0.1,4.1,-6.8,-0.5
CCOCCCNC(=O)c1cn(CC)c2ccc(S(=O)(=O)N3CCC(C)CC3)cc2c1=O,4798,8.0,1.1,-0.9,0.3,-0.2
SMILES,Autofluor counter,BoNT F protease,BoNT A protease,MazF activator,Anthrax LF inh2,Vc quorum ag
O=C(Oc1ccc2c(=O)c(Oc3ccc4ccccc4c3)coc2c1)c1cncc(Br)c1,4480,35.7*,0.2,-11.2,1.0,-0.8
O=C(CCc1ccccc1)NNC(=O)c1ccc(NC(=O)c2ccccc2)cc1,2080,-24.2,-1.7,-4.0,-0.1,-0.5
COc1ccc(-c2nnc(SCc3c(C)noc3C)n2N)cc1OC,19531*,-0.8,0.3,-0.5,0.5,1.8
COc1ccc(CNC(=O)CN(Cc2ccc(Cl)cc2)S(=O)(=O)c2ccccc2)cc1,24986*,-6.3,-4.4,-13.0,-0.6,-0.2
Cc1nc(-n2cc(F)c(=O)[nH]c2=O)c2nc(C)oc2n1,17089*,-4.2,-2.5,-8.1,-4.2,i
Cc1ccc(-n2ncc(N(C)C)c(Cl)c2=O)cc1,2436,-10.0,0.4,-12.1,0.5,0.2
CC(C)[C@H](NC(=O)c1ccccc1)C(=O)OCC(=O)c1ccc2c(c1)NC(=O)CO2,23418*,0.1,-0.6,-10.1,-1.1,-11.4
O=C(CNS(=O)(=O)c1ccccc1)Nc1ccccc1Br,6808,-11.9,-2.8,-1.9,-2.4,i
Cc1ccc2c(c1)N(CC(=O)N1CCc3ccccc3C1)C(=O)CO2,21837*,-0.2,1.2,0.2,-1.5,i
COc1cc(/C=N/NC(=O)CN2CCCCC2)ccc1OCc1ccc(Br)cc1,2231,0.8,0.1,2.4,0.3,-0.3
O=C(O)C1=CCC=CC1C(=O)O (centres undefined),3066,6.2,-0.5,1.0,-4.9,i
CN1CCN(NC(=O)CSc2ccc(Cl)cc2Cl)CC1,2847,-0.1,-0.4,-1.5,-0.5,-0.3
Cc1cc(C(=O)Nc2nc3c(s2)CCCC3)no1,23398*,-1.6,0.2,-6.7,-6.6,-6.2
O=C(/C=C/c1ccc([N+](=O)[O-])cc1)NCCSc1ccccc1,23722*,-2.6,?,-0.3,-1.3,0.9
CC(C)(C)SCCNS(=O)(=O)c1ccc2ccccc2c1,23401*,-4.9,-1.9,1.3,-4.1,-2.5
CC1=C(C(=O)N2CCOCC2)CC(CC(=O)NC2CCCCC2)C(=O)N1Cc1ccc(F)cc1 (centres undefined),3793,0.2,-0.2,6.2,2.3,-0.4
Cc1ccc2nc3c(cc(C(N)=S)c(=N)n3CCCOC(C)C)c(=O)n2c1,13411,-8.9,45.3*,20.9,13.0,-2.7
COC(=O)c1ccc(NC(=O)COc2ccc(C3C(C#N)=C(N)Oc4c3ccc3ccccc43)cc2OC)cc1 (centres undefined),4068,-1.4,1.4,-15.1,5.2,-0.3
CC(C)c1cc(C(=O)N2CCCC(Nc3ccc(F)cc3)C2)n[nH]1 (centres undefined),4511,-1.2,-1.4,1.2,2.9,-3.6
COc1ccc(OC)c(N=C2C(=O)Nc3ccccc32)c1,21377*,-4.1,?,9.7,-7.9,i
CC(C)(C)C(=O)Nc1ccccc1C(=O)Nc1cccnc1,2323,11.7,0.9,4.3,0.2,i
Cc1nc(NCc2ccccc2)[nH]c(=O)c1CCC(C)C,24000*,0.0,-0.8,5.6,0.4,-0.2
